Activity calls are given as the source filed them.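 The calls were made as follows, unless noted: active = NADPH fluorescence slope more negative than the mean of all samples by about 3 SD, 99.7% confidence; inactive = the rest.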
Experiments:
[1] = inhibitors of TNFa-induced NFkB p65 translocation, primary screen, imaging, HUVEC, MLSMR starter and 10KST1 sets (AID 438;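 active = inhibition above 20% together with a positive visual image hit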;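 also: compound added about 3h40 before a 20 min TNFalpha stimulation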;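 as to inhibition: signal is the nuclear over cytoplasmic p65 intensity ratio per well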); details: HUVEC TNFa-induced p65 nuclear translocation; cell count: measured here: nuclei count (cytotoxicity indicator), at 2.08 µM; inhibition: at 2 µM, stronger effect = higher value, 0% TNFa-plus-vehicle, 100% no-TNFa wells
[2] = reduction of polyQ htt aggregates in cells – imaging, exon1htt(103Q)mCFP cells, high-content imaging, primary screen (AID 483;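 active = visual image review flags a hit and inhibition of aggregation exceeds 20%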;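 also: compound exposure lasted 3 days before fixation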;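 as to nuclei count: percent of the per-plate median nuclei count of sample wells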); details: exon1htt(103Q)mCFP cell line, aggregate imaging, at 2 µM; inhibition of aggregation: stronger effect = higher value; nuclei count: measured here: cell count, toxicity
[3] = endothelial E-selectin expression blockers – imaging, HUVEC, immunofluorescence, MLSMR starter and 10KST1 sets, primary screen (AID 487;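 active = visually confirmed hit in the image check and inhibition above 20%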;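 as to inhibition: signal is fraction of cell area covered by stained E-selectin grains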;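 as to nuclei count: 100% = median nuclei count of all wells on the same plate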); details: HUVEC TNFalpha-induced E-selectin immunofluorescence imaging, at 2 µM; inhibition: stronger effect = higher value; nuclei count: measured here: cell number, toxicity
[4] = target: Voltage-gated potassium channel subunit beta-2 (Rattus norvegicus) (UniProt P62483); assay: inhibitors of rat Kvbeta2 reductase activity – biochemical, NADPH fluorescence, primary screen (AID 622;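 active = fluorescence slope higher than the sample average by over 3 SD, cut at about -0.22 in these data, passing the limit was not always enough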;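 also: slope of raw intensity against log time taken from 70 to 1610 s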); details: recombinant KvBeta, 4-cyanobenzaldehyde reduction, at 10 µM, stronger effect = higher value
[5] = target: Voltage-gated potassium channel subunit beta-2 (Rattus norvegicus) (UniProt P62483); assay: enhancers of rat Kvbeta2 NADPH turnover – biochemical, NADPH fluorescence, primary screen (AID 623); details: Recombinant KvBeta, NADPH fluorescence decrease slope, 10 min; at 10 µM; stronger effect = lower value;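 also: fluorescence intensity change per second fitted from 20 to 320 s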
[6] = target: Alpha-2C adrenergic receptor (Homo sapiens) (UniProt P18825); assay: compounds altering alpha2C-coupled GIRK flux – cell-based, HEK293 alpha2C/GIRK1/2, thallium flux, primary screen (AID 624;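 active = fluorescence slope after compound addition differing from the mean of all screened samples at 99.7% confidence, in either direction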;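 also: slope of fluorescence ratio to pre-addition baseline per second over 15 to 24 s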); details: thallium flux BTC fluorescence, at 10 µM, actives lie on both sides
[7] = blockers of RIG-like receptor reporter activation – cell-based, Sendai virus stimulus, luciferase, 10K MLSCN set, TLR/RLR signaling modifier project, primary screen (AID 602276;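 active = inhibition at or above 50% at 10 µM; inactive = inhibition below 50%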;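 also: firefly luciferase from ISG56 promoter only with Renilla not read in this screen; 0% = Sendai virus plus DMSO and 100% = medium plus DMSO without virus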); details: HEK293 RL24 IRF3 luciferase reporter, at 10 µM, stronger effect = higher value
[8] = TLR3 IRF3 reporter activation blockers – cell-based, poly I:C stimulus, luciferase, 10K MLSCN set, primary screen (AID 602277;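 active = inhibition of the reporter signal at or above 50%; inactive = inhibition below 50%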); details: HEK293-TLR3 RL24 IRF3 luciferase reporter, at 10 µM, stronger effect = higher value

Voltage-gated potassium channel subunit beta-2 (Rattus norvegicus), sequence (P62483 whole entry, looked up): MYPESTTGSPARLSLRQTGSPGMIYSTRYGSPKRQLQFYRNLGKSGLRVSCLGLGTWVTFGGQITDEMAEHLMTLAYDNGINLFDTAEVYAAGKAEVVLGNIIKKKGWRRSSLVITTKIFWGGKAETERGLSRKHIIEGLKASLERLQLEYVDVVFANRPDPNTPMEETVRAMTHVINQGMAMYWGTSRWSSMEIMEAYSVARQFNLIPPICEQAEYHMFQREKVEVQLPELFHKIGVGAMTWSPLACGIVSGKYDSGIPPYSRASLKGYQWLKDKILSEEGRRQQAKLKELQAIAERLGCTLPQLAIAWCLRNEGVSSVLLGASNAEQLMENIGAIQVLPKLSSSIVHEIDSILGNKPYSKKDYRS
Alpha-2C adrenergic receptor (Homo sapiens), sequence (P18825 whole entry, looked up): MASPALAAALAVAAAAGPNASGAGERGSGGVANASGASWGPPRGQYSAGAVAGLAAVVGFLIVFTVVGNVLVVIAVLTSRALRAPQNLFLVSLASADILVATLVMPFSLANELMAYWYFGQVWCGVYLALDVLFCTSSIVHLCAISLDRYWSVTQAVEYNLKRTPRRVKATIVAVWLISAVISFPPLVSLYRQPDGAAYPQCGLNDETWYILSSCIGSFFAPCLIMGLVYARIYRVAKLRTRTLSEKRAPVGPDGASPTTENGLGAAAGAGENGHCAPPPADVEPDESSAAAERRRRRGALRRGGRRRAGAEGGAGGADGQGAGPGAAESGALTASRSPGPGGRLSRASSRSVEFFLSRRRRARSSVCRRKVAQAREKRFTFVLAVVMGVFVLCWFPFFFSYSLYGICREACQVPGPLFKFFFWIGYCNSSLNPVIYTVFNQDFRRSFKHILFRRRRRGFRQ

Row | Structure (SMILES) | cell count [1] | inhibition [1] | inhibition of aggregation [2] | nuclei count [2] [%] | inhibition [3] | nuclei count [3] [%] | fluorescence slope [4] | NADPH fluorescence slope [5] | slope [6] | inhibition [7] | inhibition [8]
1 | CCOc1ccc(Cn2nnc(C(=O)Nc3cc(C)cc(C)c3)c2N)cc1 | 751 | -0.6% (inactive) | 12.1% (inactive) | 100 | -46.9% (inactive) | 108 | -0.521 (inactive) | -2.6e-05 (inactive) | 0.00695 (inactive) | 2.58% (inactive) | 9.37% (inactive)
2 | O=C(c1cc2ccccc2oc1=O)N1CCN(c2ccc(N3CCOCC3)nn2)CC1 | 490 | -6.9% (inactive) | 0.1% (inactive) | 104 | -13.6% (inactive) | 110 | -0.603 (inactive) | -1.8e-05 (inactive) | 0.00513 (inactive) | -9.88% (inactive) | 18.4% (inactive)
3 | CCOC(=O)c1cccc(NC(=O)CNS(=O)(=O)c2cccs2)c1 | 445 | 6.8% (inactive) | -11.6% (inactive) | 108 | -7.8% (inactive) | 134 | -0.518 (inactive) | -4.4e-05 (inactive) | 0.00596 (inactive) | -11.6% (inactive) | -10.2% (inactive)
4 | COc1ccccc1C(=O)n1nc(-c2ccc(Cl)cc2)nc1N | 330 | -1.2% (inactive) | -3.1% (inactive) | 104 | -17.2% (inactive) | 113 | -0.426 (inactive) | 1.8e-05 (inactive) | 0.00385 (inactive) | 2.38% (inactive) | 9.48% (inactive)
5 | O=C(CSc1nnc(-c2ccc(Br)o2)n1Cc1ccccc1)c1ccccc1F | 336 | -5.8% (inactive) | 11.9% (inactive) | 87.1 | -35.1% (inactive) | 96.4 | -0.391 (inactive) | -4.8e-05 (inactive) | 0.00522 (inactive) | 6.04% (inactive) | 18.1% (inactive)
6 | COc1ccc(-c2nnc(SCCC(=O)O)n2-c2ccccc2)cc1 | 348 | 2.5% (inactive) | -19.5% (inactive) | 107 | -10.9% (inactive) | 124 | -0.644 (inactive) | 1.6e-05 (inactive) | 0.00524 (inactive) | 12.1% (inactive) | 16.4% (inactive)
7 | CCCc1cc(C(=O)Nc2ccccc2SC)no1 | 849 | 5.8% (inactive) | -12.6% (inactive) | 108 | -35.7% (inactive) | 121 | -0.597 (inactive) | -2.4e-05 (inactive) | 0.00474 (inactive) | -22% (inactive) | -51.6% (inactive)
8 | Cc1nc(NCc2ccco2)c2oc3ccccc3c2n1 | 337 | 15% (inactive) | -4.3% (inactive) | 94.4 | 19.5% (inactive) | 96.4 | -0.389 (inactive) | -1.9e-05 (inactive) | 0.00599 (inactive) | 3.36% (inactive) | -32.5% (inactive)
9 | COc1ccc(Br)cc1CNC(=O)CCc1nc(-c2ccc(C)cc2)no1 | 517 | -4% (inactive) | -13.7% (inactive) | 98.4 | -2.8% (inactive) | 120 | -0.314 (inactive) | -6.4e-07 (inactive) | 0.00305 (inactive) | 15.2% (inactive) | 28.1% (inactive)
10 | COC(=O)c1cc(-c2c(C)oc3cc(O)ccc3c2=O)c(C)o1 | 609 | -2.2% (inactive) | -24% (inactive) | 114 | -117% (inactive) | 167 | -0.129 (active) | 2.7e-05 (inactive) | 0.0074 (inactive) | 4.96% (inactive) | 1.06% (inactive)
11 | CCN1C(=O)C2(C(C#N)=C(N)Oc3n[nH]c(C(C)C)c32)c2ccccc21 (stereo not drawn) | 679 | -4.5% (inactive) | -20.7% (inactive) | 104 | 2.2% (inactive) | 97 | -0.485 (inactive) | -3.1e-05 (inactive) | 0.005 (inactive) | 20.9% (inactive) | 21.2% (inactive)
12 | c1cn(CC2(Cn3ccnc3)COC2)cn1 | 793 | -6.2% (inactive) | -13.4% (inactive) | 104 | -2.3% (inactive) | 105 | -0.614 (inactive) | -1.1e-05 (inactive) | 0.00589 (inactive) | 14.1% (inactive) | 17.6% (inactive)
13 | c1ccc(CCn2nnnc2C(c2cccs2)N2CCOCC2)cc1 (stereo not drawn) | 675 | -8.6% (inactive) | -16% (inactive) | 124 | -74.9% (inactive) | 106 | -0.488 (inactive) | -0.000173 (inactive) | 0.00462 (inactive) | 4.38% (inactive) | 17.4% (inactive)

— PubChem BioAssay
